Reference: PubChem BioAssay
Results filed as inconclusive are left out. The source made the active and inactive calls.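 Rule for the calls, unless noted: active = normalized viability below 100% at a tested concentration; inactive = the rest.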

Legend:
[1] = viability loss in pontine glioma line – cell-based, SU-DIPG-XVII, MIPE5.0, CellTiter-Glo, qHTS, dose response (AID 1347060; cut-off not given, nearly all actives have AC50 up to about 26 µM;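 note: cells exposed to compound for 48 hours before viability readout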); details: CellTiter-Glo ATP luminescence
[2] = viability loss in pontine glioma line – cell-based, SU-DIPG-XIII, MIPE4.0, CellTiter-Glo, qHTS, dose response (AID 1347061; cut-off not given, nearly all actives have AC50 up to about 37 µM;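 note: cells exposed to compound for 48 hours before readout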); details: CellTiter-Glo ATP luminescence
[3] = viability loss in pontine glioma line – cell-based, JHH-DIPG-1, MIPE4.0, CellTiter-Glo, qHTS, dose response (AID 1347062; cut-off not given, nearly all actives have AC50 up to about 27 µM;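 note: cells exposed to compound for two days before readout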); details: JHH-DIPG-1 viability, CellTiter-Glo ATP luminescence
[4] = viability loss in pontine glioma line – cell-based, SU-DIPG-IV, MIPE4.0, CellTiter-Glo, qHTS, dose response (AID 1347063; cut-off not given, nearly all actives have AC50 up to about 30 µM;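 note: compound exposure lasted 48 hours before the viability readout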); details: CellTiter-Glo ATP luminescence
[5] = viability loss in pontine glioma line – cell-based, SU-DIPG-XIII, MIPE5.0, CellTiter-Glo, qHTS, dose response (AID 1347064; cut-off not given, nearly all actives have AC50 up to about 23 µM;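 note: cells exposed to compound for 48 hours before the viability read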); details: CellTiter-Glo ATP luminescence
[6] = viability loss in pontine glioma line – cell-based, SU-DIPG-XXV, MIPE5.0, CellTiter-Glo, qHTS, dose response (AID 1347065; cut-off not given, nearly all actives have AC50 up to about 26 µM;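 note: cells exposed to compound for 48 hours before ATP readout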); details: CellTiter-Glo ATP luminescence
[7] = JHH-DIPG-1 glioma cell viability, MIPE5.0 library, CellTiter-Glo luminescence, qHTS (AID 1347067; cut-off not given, nearly all actives have AC50 up to about 26 µM;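 note: cells exposed to compound for 48 hours before readout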); details: JHH-DIPG-1 glioma viability, CellTiter-Glo ATP luminescence
[8] = growth inhibition of DIPG cells – cell-based, MIPE5.0 library, qHTS (AID 1347068; cut-off not given, nearly all actives have IC50 up to about 30 µM;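 note: cells exposed to compound for 48 hours before viability readout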); details: SU-DIPG-XXV viability
[9] = compounds altering HSF1 focus formation in cells – imaging, Selleck Cancer Library (AID 1347162; in the data active = plate-normalised HSF1 focus index below about 0.46); details: human cells, HSF1 nuclear foci imaging, at 10 µM; SSMD: measured here: HSF1 foci SSMD mean; cell count: measured here: cell number; plate-normalised HSF1 focus index: stronger effect = lower value
[10] = drug combination growth inhibition, ovarian cancer – cell-based, oncology-focused library, rucaparib conditional, profiling panel (AID 1508598); details: patient-derived ovarian cancer cells, CellTiter-Glo viability, 144 h, stronger effect = lower value
[11] = growth inhibition, single agent or in combination, cell-based, chromothripsis tumors, cisplatin or BGB combos (AID 1671449; in the data active = inhibition above about 80%;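 note: cells exposed for 96 hours; 0% = vehicle DMSO and 100% = killing by high DMSO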); details: LFS_MB_P medulloblastoma cells
[12] = growth inhibition, single agent and combos, cell-based, chromothripsis tumors, cisplatin or BGB combos (AID 1671450; in the data active = inhibition above about 80%;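 note: cells exposed to compound for four days; 0% = vehicle DMSO and 100% = cell killing by high DMSO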); details: HDN33 neuroblastoma cells, stronger effect = higher value
[13] = growth inhibition, single agents and combos, ICB984, cell-based, cisplatin or BGB combos, synergistic combos for chromothripsis tumors (AID 1671451; call rule not given here;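 note: cells exposed for 96 hours before readout; 0% = vehicle DMSO and 100% = killing by high DMSO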); details: ICB984 medulloblastoma cells, drug combinations, stronger effect = higher value
[14] = growth inhibition, single agents and combos, HTB85, cell-based, BGB or cisplatin IC20 combos, synergistic combos for chromothripsis tumors (AID 1671453; in the data active = inhibition above about 80%;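 note: cells exposed for 96 hours before readout; 0% = vehicle DMSO and 100% = high DMSO killing control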); details: HTB85 osteosarcoma cells, drug combinations, stronger effect = higher value
[15] = growth inhibition, MDA-MB-436, cell-based, BGB or cisplatin combos, synergistic combos for chromothripsis tumors (AID 1671458; call rule not given here;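 note: cells exposed for 96 hours; 0% = vehicle DMSO and 100% = killing by high DMSO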); details: MDA-MB-436 breast carcinoma growth inhibition, drug combinations, stronger effect = higher value
[16] = BT084 cell growth, single and combined drugs, ICGC_MB145, cisplatin and BGB IC40 combos (AID 1671461; in the data active = inhibition above about 80%;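 note: cells exposed to drugs for 96 hours; 0% = vehicle DMSO and 100% = high DMSO full killing control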); details: BT084 medulloblastoma cells, drug combinations, stronger effect = higher value
[17] = RCMB18 cell growth, single agent and combined, cisplatin and BGB IC40 combos (AID 1671462; in the data active = inhibition above about 80%;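 note: cells exposed to compound for four days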); details: RCMB18 medulloblastoma cells, stronger effect = higher value
[18] = viability loss with induced miR-34 in A549 – imaging, A549 dox-inducible miR-34, nuclei and caspase counts, primary screen (AID 1347080;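 active = compounds whose cell count with miR-34 switched on is under 0.7 times the count with it off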); details: A549 miR-34 inducible, Hoechst nuclei count, 48 h
[19] = MELAS cybrid and Rieske KO viability enhancers – cell-based, MELAS cybrids, Rieske KO mouse fibroblasts, CellTiter-Glo, primary screen (AID 1508586;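 active = mean z-score across replicates of 1.96 or higher in either the MELAS or the Rieske mutant cell line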;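 note: z relative to plate mean and SD of compound and empty wells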); details: low glucose
[20] = at 0.000305 µM, OCI-C5x cells, with rucaparib 10 µM, 100% = cells with rucaparib alone
[21] = at 0.000305 µM, OCI-C5x cells, without rucaparib
[22] = at 0.000305 µM, OCI-P5x cells, with rucaparib 20 µM, 100% = cells with rucaparib alone
[23] = at 0.000305 µM, OCI-P5x cells, without rucaparib
[24] = at 0.00122 µM, OCI-C5x cells, with rucaparib 10 µM, 100% = cells with rucaparib alone
[25] = at 0.00122 µM, OCI-C5x cells, without rucaparib
[26] = at 0.00122 µM, OCI-P5x cells, with rucaparib 20 µM, 100% = cells with rucaparib alone
[27] = at 0.00122 µM, OCI-P5x cells, without rucaparib
[28] = at 0.00488 µM, OCI-C5x cells, with rucaparib 10 µM, 100% = cells with rucaparib alone
[29] = at 0.00488 µM, OCI-C5x cells, without rucaparib
[30] = at 0.00488 µM, OCI-P5x cells, with rucaparib 20 µM, 100% = cells with rucaparib alone
[31] = at 0.00488 µM, OCI-P5x cells, without rucaparib
[32] = at 0.0195 µM, OCI-C5x cells, with rucaparib 10 µM, 100% = cells with rucaparib alone
[33] = at 0.0195 µM, OCI-C5x cells, without rucaparib
[34] = at 0.0195 µM, OCI-P5x cells, with rucaparib 20 µM, 100% = cells with rucaparib alone
[35] = at 0.0195 µM, OCI-P5x cells, without rucaparib
[36] = at 0.0781 µM, OCI-C5x cells, with rucaparib 10 µM, 100% = cells with rucaparib alone
[37] = at 0.0781 µM, OCI-C5x cells, without rucaparib
[38] = at 0.0781 µM, OCI-P5x cells, with rucaparib 20 µM, 100% = cells with rucaparib alone
[39] = at 0.0781 µM, OCI-P5x cells, without rucaparib
[40] = at 0.313 µM, OCI-C5x cells, with rucaparib 10 µM, 100% = cells with rucaparib alone
[41] = at 0.313 µM, OCI-C5x cells, without rucaparib
[42] = at 0.313 µM, OCI-P5x cells, with rucaparib 20 µM, 100% = cells with rucaparib alone
[43] = at 0.313 µM, OCI-P5x cells, without rucaparib
[44] = at 1.25 µM, OCI-C5x cells, with rucaparib 10 µM, 100% = cells with rucaparib alone
[45] = at 1.25 µM, OCI-C5x cells, without rucaparib
[46] = at 1.25 µM, OCI-P5x cells, with rucaparib 20 µM, 100% = cells with rucaparib alone
[47] = at 1.25 µM, OCI-P5x cells, without rucaparib
[48] = at 5 µM, OCI-C5x cells, with rucaparib 10 µM, 100% = cells with rucaparib alone
[49] = at 5 µM, OCI-C5x cells, without rucaparib
[50] = at 5 µM, OCI-P5x cells, with rucaparib 20 µM, 100% = cells with rucaparib alone
[51] = at 5 µM, OCI-P5x cells, without rucaparib

CCCCc1nc2cc(/C=C/C(=O)NO)ccc2n1CCN(CC)CC
47.6%: inhibition ([17]; measured here: combination with cisplatin, at 0.5 µM)
-13.5%: inhibition ([11]; measured here: combination with BGB IC20, at 0.005 µM)
99.7%: inhibition ([14]; single agent, at 5 µM)
104%: inhibition ([11]; measured here: combination with cisplatin, at 5 µM, stronger effect = higher value)
75.4%: inhibition ([11]; measured here: combination with BGB IC40, at 0.005 µM)
93.7%: inhibition ([17]; cisplatin combo, at 5 µM)
-1.52: SSMD [9]
52.6%: inhibition ([15]; measured here: BGB combination, at 5 µM)
99.9%: inhibition ([12]; cisplatin combo, at 5 µM) | inhibition ([14]; measured here: with cisplatin IC20, at 5 µM)
inactive: plate-normalised HSF1 focus index [9] 0.904 | viability [10, 20] 109% | viability [10, 21] 111% | viability [10, 24] 115% | viability [10, 25] 116% | viability [10, 27] 104% | viability [10, 28] 117% | viability [10, 29] 117% | viability [10, 31] 107% | viability [10, 32] 110% | viability [10, 33] 117% | viability [10, 35] 104% | viability [10, 37] 123% | inhibition ([11]; at 0.5 µM, stronger effect = higher value) -27.6% | inhibition ([12]; at 0.5 µM) 64.3% | inhibition ([13]; at 0.5 µM) -30.3% | inhibition ([14]; at 0.5 µM) 60.4% | inhibition ([15]; at 0.5 µM) 23.8% | inhibition ([16]; at 0.5 µM) 51.2% | inhibition ([17]; at 0.5 µM) 35.2%
-8.13%: inhibition ([13]; BGB IC40 combo, at 0.005 µM)
99.5%: inhibition ([12]; BGB combo, at 5 µM)
-21.7%: inhibition ([11]; measured here: combination with BGB IC40, at 0.05 µM)
-38.4%: inhibition ([13]; cisplatin combo, at 0.5 µM)
61.5%: inhibition ([14]; measured here: with cisplatin IC20, at 0.5 µM)
89.4%: inhibition ([17]; single agent, at 5 µM)
99.8%: inhibition ([12]; single agent, at 5 µM) | inhibition ([14]; measured here: with BGB IC20, at 5 µM)
11.4%: inhibition ([17]; measured here: BGB IC40 combination, at 0.05 µM)
7710: cell count [9]
56%: inhibition ([14]; measured here: with BGB IC20, at 0.5 µM)
62.4%: inhibition ([16]; cisplatin combination, at 0.5 µM)
-16.6%: inhibition ([13]; cisplatin combo, at 5 µM)
-44.4%: inhibition ([13]; measured here: 5 uM single agent, at 5 µM)
7.49%: inhibition ([13]; BGB IC20 combo, at 0.005 µM)
107%: inhibition ([16]; single agent, at 5 µM)
90.2%: inhibition ([13]; BGB IC40 combo, at 0.05 µM) | inhibition ([13]; cisplatin combo, at 0.05 µM)
101%: inhibition ([16]; cisplatin combination, at 5 µM)
71.1%: inhibition ([12]; measured here: with cisplatin IC20 combination, at 0.5 µM)
61.6%: inhibition ([15]; measured here: cisplatin combination, at 5 µM)
18.7%: inhibition ([15]; measured here: BGB combination, at 0.5 µM)
13.3%: inhibition ([15]; measured here: cisplatin combination, at 0.5 µM)
57.9%: inhibition ([12]; measured here: with BGB IC20 combination, at 0.5 µM)
-12.4%: inhibition ([16]; measured here: BGB IC40 combination 0.05 uM, at 0.05 µM)
active: AC50 [1] 1.66 µM | AC50 [2] 14.8 µM | AC50 [3] 296 nM | AC50 [4] 14.8 nM | AC50 [5] 1.32 µM | AC50 [6] 332 nM | AC50 [7] 1.05 µM | IC50 [8] 13.2 µM | viability [10, 22] 93.3% | viability [10, 23] 99.3% | viability [10, 26] 98.6% | viability [10, 30] 95.5% | viability [10, 34] 93.4% | viability [10, 36] 96.7% | viability [10, 38] 88.6% | viability [10, 39] 95.7% | viability [10, 40] 92.4% | viability [10, 41] 91.7% | viability [10, 42] 68.3% | viability [10, 43] 76.5% | viability [10, 44] 28.3% | viability [10, 45] 21.2% | viability [10, 46] 26.6% | viability [10, 47] 43.4% | viability [10, 48] 4.57% | viability [10, 49] 5.34% | viability [10, 50] 1.32% | viability [10, 51] 2.31%
-26%: inhibition ([11]; measured here: combination with cisplatin, at 0.5 µM, stronger effect = higher value)

COc1c(C)cnc(Cn2cnc3c(Cl)nc(N)nc32)c1C
1950: cell count ([18]; measured here: total cells with miR-34 induction, stronger effect = lower value)
1960: cell count ([18]; measured here: total cells without miR-34 induction)
1.45: fold change ([18]; measured here: relative caspase fold change +Dox/-Dox)
4.45: SSMD [9]
active: AC50 [1] 0.525 µM | AC50 [2] 1.18 µM | AC50 [3] 187 nM | AC50 [4] 332 nM | AC50 [5] 1.05 µM | AC50 [6] 742 nM | AC50 [7] 1.05 µM | z-score ([19]; MELAS cybrid survival, CellTiter-Glo 48 h, stronger effect = higher value) 2.83 | viability [10, 23] 99.7% | viability [10, 29] 82.7% | viability [10, 38] 33.6% | viability [10, 39] 68.7% | viability [10, 40] 98.4% | viability [10, 42] 20.3% | viability [10, 43] 9.78% | viability [10, 44] 12.2% | viability [10, 45] 15.4% | viability [10, 46] 9% | viability [10, 47] 7.18% | viability [10, 48] 11.2% | viability [10, 49] 10.3% | viability [10, 50] 9.01% | viability [10, 51] 6.09%
inactive: fold change ([18]; stronger effect = lower value, cell number ratio, induced over uninduced) 0.993 | plate-normalised HSF1 focus index [9] 1.16 | viability [10, 20] 115% | viability [10, 21] 104% | viability [10, 22] 111% | viability [10, 24] 122% | viability [10, 25] 111% | viability [10, 26] 116% | viability [10, 27] 110% | viability [10, 28] 123% | viability [10, 30] 122% | viability [10, 31] 118% | viability [10, 32] 125% | viability [10, 33] 111% | viability [10, 34] 128% | viability [10, 35] 121% | viability [10, 36] 133% | viability [10, 37] 137% | viability [10, 41] 127%
7350: cell count [9]
0.0158: z-score ([19]; Rieske KO mouse fibroblast survival, CellTiter-Glo 72 h)
